From the supplement of paper PMC3334620
Whole data set: some 33,000 sequences, median “E-score (-0.5 to 0.5)” near -0.041, cut for the highest 2% near 0.37. For the sample, the highest values were picked, then their nearest neighbours and some sequences at random.

target: T1, Ecm22 (UniProt Q05958); assay: PBM E-score (8-mer binding enrichment) (E-score (-0.5 to 0.5)); higher = stronger / more preferred TF binding; conditions: protein concentration: 200 nM; construct: GST-full length
T1 sequence: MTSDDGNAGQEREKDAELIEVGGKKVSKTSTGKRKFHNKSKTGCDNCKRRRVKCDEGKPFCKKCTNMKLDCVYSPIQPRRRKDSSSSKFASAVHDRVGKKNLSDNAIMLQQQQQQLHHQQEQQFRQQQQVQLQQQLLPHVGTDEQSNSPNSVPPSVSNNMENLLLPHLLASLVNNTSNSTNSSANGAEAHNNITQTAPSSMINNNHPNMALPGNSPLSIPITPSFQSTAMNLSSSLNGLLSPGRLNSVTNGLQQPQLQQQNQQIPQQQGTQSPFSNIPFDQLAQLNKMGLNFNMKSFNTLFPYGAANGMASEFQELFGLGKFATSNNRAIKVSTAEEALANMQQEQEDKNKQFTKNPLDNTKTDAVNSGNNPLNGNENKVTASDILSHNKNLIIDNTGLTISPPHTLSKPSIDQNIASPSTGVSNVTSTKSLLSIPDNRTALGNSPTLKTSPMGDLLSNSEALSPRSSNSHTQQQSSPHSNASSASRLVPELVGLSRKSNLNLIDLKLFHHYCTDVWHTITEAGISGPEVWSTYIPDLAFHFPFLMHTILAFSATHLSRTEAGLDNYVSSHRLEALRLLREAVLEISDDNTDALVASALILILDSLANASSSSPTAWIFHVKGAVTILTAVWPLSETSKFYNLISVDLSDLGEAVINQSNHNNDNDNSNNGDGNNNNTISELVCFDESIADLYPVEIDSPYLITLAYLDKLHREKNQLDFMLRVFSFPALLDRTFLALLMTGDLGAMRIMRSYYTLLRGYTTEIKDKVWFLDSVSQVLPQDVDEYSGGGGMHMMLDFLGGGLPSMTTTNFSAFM
Method in brief: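 Each ungapped eight-base word and its reverse complement, pooled, received an E-score from the Universal PBM Analysis Suite. Underlying scans, normalised with masliner, recorded fluorescent anti-GST bound to GST-tagged yeast transcription factors. These were applied at about 100-200 nM to universal all-10-mer Agilent arrays double-stranded by primer extension.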

Sequence	PBM E-score
AATACGGG	0.229
AGACAGAA	-0.0147
TGTGTAAA	-0.0334
CGTACCCA	0.406
GGCGTAAC	-0.0339
AGTCGTTC	0.425
AAACGACA	0.467
AACAGTTA	-0.1
CGTACGAA	0.448
AGGTACGC	0.217
GTTTACAA	0.19
ACTCCGTG	-0.233
AAATTCTG	-0.0343
CCTCGCTC	0.372
AAAGTGTT	-0.0118
ACGAGAAT	0.385
CCGACGTC	0.138
AGTTCCCC	-0.0578
CCCGGGAA	-0.0348
ACGGTACG	0.436
ACGAGCAA	0.288
AGGAAATG	-0.11
AGGAGCCT	-0.308
CCTCGTCA	0.232
GGCATCCC	-0.315
AGTATATC	0.122

Sequence	PBM E-score
CGCTCGTC	0.168
GCAACGAA	0.406
GCATCGTA	0.426
AAACCTTA	0.0879
GGCCGACC	-0.224
CTAGGGAC	-0.323
CTACGAAG	0.297
AGATCGTA	0.389
GGTTTAGA	-0.179
AGTGACAT	-0.283
TGAGTAAA	-0.13
CCACCGTA	0.34
AATCTCGG	0.129
CCCTCTCC	-0.358
ACCGCAGC	-0.0492
AGCCCTGG	-0.233
ATCTCGTA	0.466
CGTTTAGA	0.446
AGTACCAT	0.0273
GCTACGAC	0.426
AACGTTCC	0.259
AAAGAAGT	-0.0866
CGCCACTC	-0.016
CACCCCAG	-0.0849
ACCCCCTC	-0.274
CTCTCGAA	-0.0852

Sequence	PBM E-score
AAACGACT	0.437
ACGGAATG	0.0826
CCGGAACA	-0.0629
CTACGGTA	0.0823
GCCTGAAA	-0.139
ACCTTTCG	0.094
GGCTGAAC	-0.0835
CATCGTTA	0.259
GGTACGTA	0.319
AGTCGAAC	0.0504
CGGAAACG	0.269
GCCTCGTA	0.481
ATGCGTCA	0.0653
ACGTATTG	0.22
AGGAGGCA	-0.294
ATAAACGG	0.408
ACTGGATG	-0.18
GCACGAGC	0.0624
TAACGAAA	0.296
ACGTATAA	0.412
GAATACGC	0.152
ATTCGTGC	-0.00078
CCCTTCCA	-0.32
AAAAAGGG	-0.092
ATTAAACG	0.449
TAGGGAAA	-0.0897

Sequence	PBM E-score
GGCGTTAA	-0.0419
ACGTACCG	0.301
GCACGACA	0.114
CCCGCTGA	-0.32
AAGACGGG	-0.114
ATTTCTGA	-0.286
CTCGCTCC	0.405
AAGTATCA	-0.115
ACGTTCTA	0.0664
CTGTCGTA	0.453
CCGTACTA	0.341
CGTACTAA	0.341
AAACGAAA	0.449
AATATACA	0.104
CTCGCTCA	0.358
GACACCTC	0.148
AACGATAA	0.382
CCACTTCC	0.0365
TAAAGCGA	0.213
CCGGACCA	0.0404
CGCAACAA	0.0504
CTTTACCA	-0.226
GGTTCCTA	-0.128
GGCGTTCA	0.00425
ACGACAAA	0.384
CTCCGTAA	0.187

Sequence	PBM E-score
CGATCGAA	0.164
ATGGAACA	-0.322
CCTTACGC	0.205
ACAACTGT	-0.148
ATAGTGAT	0.176
GGTCTAAC	-0.0964
GACGAGGC	0.163
CGTAAACA	0.385
ATCGTTTC	0.365
TACGAACA	0.452
AACGAGGC	0.434
CGTAAAAG	0.367
CATTTAGC	0.0683
AAGGGCTG	-0.377
AACGTATA	0.411
ACGACGCG	0.407
ATTACGAA	0.349
TAGCTGAA	0.0371
AATACGTA	0.228
CCCGAAGC	-0.0995
CCGAGGAC	0.207
CCACGAAG	0.0223
CATCCCCC	-0.207
AAACGGTT	0.262
AGTTACGG	0.138
ACACGAGG	0.324

Sequence	PBM E-score
CAGGGGAA	-0.0465
ACTGTACT	-0.12
GCTTCGCA	0.193
AAACGAGC	0.482
ACGAAACC	0.33
GGCTCGTA	0.479
AGGACGTG	-0.194
AACCCTTG	-0.0616
ATCTTTTA	0.0457
AGTACGAG	0.456
TCTAGGAA	-0.0513
CGTTAAAC	0.392
ACGAGCAT	0.365
AACGTCGT	0.37
GGTAACAC	-0.135
ACGAACGA	0.447
GGTACGAA	0.486
CTAAGAAG	-0.0845
GCGTGGGA	0.0285
ACGAGAAC	0.4
CCACGTTA	0.0599
GACGATAC	0.127
AACGACTA	0.372
CATCAGAG	-0.126
GGACCTCA	-0.206
CACAACTC	0.144

Sequence	PBM E-score
CACGACAG	0.0642
ATAAACGC	0.192
AGAGAGCT	-0.169
CCGCGACG	0.0789
CCGAGGAA	0.0818
CCCAACCA	0.0792
CCACGACA	-0.0411
ACACGAAT	0.217
GCACGAAA	0.103
CGTTCCTA	0.439
ATAAACTA	0.0319
ATTCGTAG	0.325
GCGTTCCA	0.141
AGTCGCTC	0.177
AAATGCGC	-0.0587
AGTACTTA	0.0475
AGCGATTC	0.12
ACGCAAGG	-0.01
ATACGACA	0.469
ACAAACGA	0.445
GGACGGAA	-0.0866
ATGATACA	-0.0736
GCGAGGTA	0.285
CTGCGTTC	0.213
CACGTCCG	-0.21
ATCCGTGC	-0.0378

Sequence	PBM E-score
TTCGTAAA	0.456
ACGAGTTC	0.319
AAGAGTAG	-0.211
CACGATAG	-0.065
ACTACGAC	0.329
GCGTTTAA	0.28
ACGAGCGA	0.409
CATTCGTC	0.112
ACTTCACG	-0.0496
CCGAGATA	0.186
TAGGACGA	-0.216
AATACGGT	0.21
CTCGCAAG	0.17
GCGAGAGC	0.182
GCTTTTGA	-0.115
ACATCTAT	0.0869
ACCCCAGT	-0.0793
AATACCGG	-0.042
AGGACCAT	0.00977
GAACGATC	0.432
AGGGAACG	0.465
GCTCGTTA	0.373
TGCTAACA	-0.0691
GTTAGGGA	0.0493
ACGGCGAT	0.377
ATGCAGAC	-0.0112

Sequence	PBM E-score
AATACTAG	0.0461
CGATACAA	0.148
CCATTTTC	-0.105
AGTGCCAA	-0.0554
GTCGGTCA	0.258
CGTGCGCA	-0.0738
AACGAACT	0.354
GACGAGCC	0.0624
CGTTACAA	0.0964
CGTGTTCA	0.0358
CATACGCA	0.216
GCCCGTAA	0.221
ACTCGCTC	0.354
CCGAGGGC	0.203
CGGGTACC	-0.134
AGAGACAT	-0.195
ACGAAACG	0.411
AGGAACCG	0.0955
ATTCTTAC	-0.026
AAGAGGTG	-0.0239
AGTTTATC	0.0904
